Measurements published in PubChem BioAssay (Tox21).
Results filed as inconclusive are left out. The source made the active and inactive calls. Unless noted, calls come from the whole dose curve; as a rule, active = well fitted curve in the direction sought with a large enough effect in the repeat runs; inconclusive = weak or mixed curves; inactive = no such curve, though single readings can be large; an effect the other way counts as inactive or inconclusive.

Experiments:
[1] = A CellTox Green Cytotoxicity Assay to monitor cytotoxicity in HepG2 cells - 0 hour (AID 1224882); note: nearly all actives have a fitted effect of over 35% in size
How it was run: (§1)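 Fluorescent DNA-binding dye, 600 HepG2 cells/well, 5 h preincubation then compound in DMSO; same plates read at 0–40 h, 37 C.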

[2] = A CellTox Green Cytotoxicity Assay to monitor cytotoxicity in HepG2 cells - 32 hour (AID 1224883); note: nearly all actives have a fitted effect of over 50% in size
How it was run: as §1

[3] = A CellTox Green Cytotoxicity Assay to monitor cytotoxicity in HEK293 cells - 8 hour (AID 1224884); note: nearly all actives have a fitted effect of over 35% in size
How it was run: (§2)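 Homogeneous no-lysis format: HEK293 cell suspension mixed with CellTox Green reagent, seeded, incubated 5 h at 37 C/5% CO2, then dosed by pintool with compound in DMSO.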

[4] = qHTS RealTime-Glo MT Cell Viability Assay in HepG2 cells - 16 hour (AID 1224885); note: nearly all actives have a fitted effect of over 50% in size
How it was run: (§3)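 Real-time, nonlytic viability: 600 HepG2 cells/well mixed with NanoLuc enzyme plus prosubstrate; 5 h settle, compound (DMSO) added by pintool; luminescence monitored over 40 h at 37 C.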

[5] = qHTS RealTime-Glo MT Cell Viability Assay in HEK293 cells - 24 hour (AID 1224886); note: top concentration of the series differs between compounds; nearly all actives have a fitted effect of over 50% in size
How it was run: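 Cells + reagent dispensed (600 cells/well, HEK293) → 5 h at 37 C/5% CO2 → 23 nL compound in DMSO pinned → 40 h at 37 C → luminescence read at 0, 8, 16, 24, 32, 40 h.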

[6] = qHTS RealTime-Glo MT Cell Viability Assay in HEK293 cells - 8 hour (AID 1224887); note: top concentration of the series differs between compounds; nearly all actives have a fitted effect of over 50% in size
How it was run: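 Measured as luminescence from the same continuously cultured HEK293 wells at successive time points (0, 8, 16, 24, 32, 40 h) after compound addition. Reagent present from seeding; dosing at 5 h; incubation 37 C.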

[7] = A CellTox Green Cytotoxicity Assay to monitor cytotoxicity in HEK293 cells - 16 hour (AID 1224888); note: nearly all actives have a fitted effect of over 35% in size
How it was run: as §2

[8] = qHTS RealTime-Glo MT Cell Viability Assay in HepG2 cells - 0 hour (AID 1224889); note: nearly all actives have a fitted effect of over 50% in size
How it was run: as §3

[9] = A CellTox Green Cytotoxicity Assay to monitor cytotoxicity in HepG2 cells - 8 hour (AID 1224890); note: nearly all actives have a fitted effect of over 45% in size
How it was run: as §1

[10] = qHTS assay to identify small molecule antagonists of the estrogen receptor alpha (ER-alpha) signaling pathway using the BG1 cell line in the presence of 0.1 nM 17-beta-estradiol - cell viability counter screen (AID 1259241); note: nearly all actives have a fitted effect of over 40% in size
How it was run: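 Live-cell protease activity (CellTiter-Fluor fluorescence, 30 min) was read in the same wells after VM7Luc4E2 cells had been exposed to compounds with 0.1 nM 17beta-estradiol for 22 hr at 37C.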

[11] = qHTS assay to identify small molecule antagonists of the androgen receptor (AR) signaling pathway using the MDA cell line in the presence of 0.5 nM R1881 - cell viability counter screen (AID 1259242); note: nearly all actives have a fitted effect of over 45% in size
How it was run: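 Human breast carcinoma MDA-kb2 cells, cultured without CO2, receive compounds alongside 0.5 nM (final) R1881 agonist. After 16 hr at 37C, viability is taken as live-cell protease signal.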

[12] = target: Estrogen receptor (Homo sapiens) (UniProt P03372); assay: qHTS assay to identify small molecule antagonists of the estrogen receptor alpha (ER-alpha) signaling pathway using the BG1 cell line in the presence of 0.1 nM 17-beta-estradiol (AID 1259244); note: nearly all actives have a fitted effect of over 50% in size
How it was run: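 Seeding of stripped-serum-adapted VM7Luc4E2 cells, 24 h attachment, compound transfer, then 0.1 nM final 17beta-estradiol; after 22 h incubation, ONE-Glo reagent and luminescence reading.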

[13] = qHTS assay to identify small molecule HDAC inhibitors (AID 1259364);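 note: wild-type HCT-116 cells with endogenous class I/II HDAC activity; top concentration of the series differs between compounds; nearly all actives have a fitted effect of over 45% in size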
How it was run: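 After a 2 hr compound incubation (37C, 5% CO2), HCT-116 cells seeded at 1,500/well the day before received HDAC-Glo reagent; signal read as luminescence after 30 min at room temperature.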

[14] = qHTS assay to identify small molecule HDAC inhibitors - cell viability counter screen (AID 1259365)
How it was run: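 HCT-116 (wild type), 1,500 cells/well, overnight 37C/5% CO2; compound in DMSO 2hr; CellTiter-Glo 30min RT; luminescence read.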

[15] = qHTS assay to identify small molecule antagonists of the sonic hedgehog signaling (Shh) pathway - cell viability counter screen (AID 1259367); note: nearly all actives have a fitted effect of over 55% in size
How it was run: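 CellTiter-Fluor signal in conditioned medium-stimulated 3T3 Gli1-Luc cells, 23 hr compound exposure, 37C.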

[16] = qHTS assay to identify small molecule antagonists of the sonic hedgehog signaling (Shh) pathway (AID 1259369; calls by dose curve; note: nearly all actives have a fitted effect of over 45% in size)
How it was run: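 Gli1 transcriptional reporter (firefly Luc) in NIH/3T3 background, conditioned-medium activated. 24hr exposure, luminescence endpoint.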

[17] = qHTS assay to identify small molecule agonists of the sonic hedgehog signaling (Shh) pathway - cell viability counter screen (AID 1259366); note: nearly all actives have a fitted effect of over 50% in size
How it was run: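 CellTiter-Fluor fluorescence read-out, 1 hr at 37C, added after 23hr compound exposure. Cells: 3T3 Gli1-Luc, an NIH/3T3 clone with stably integrated Gli1-Luc reporter, plated 4hr before compound.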

[18] = qHTS assay to identify small molecule agonists of the sonic hedgehog signaling (Shh) pathway (AID 1259368; calls by dose curve;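 note: NIH/3T3-derived 3T3Gli1-Luc cells carrying a stable Gli1-driven firefly luciferase reporter; series mostly up to about 92 µM; nearly all actives have a fitted effect of over 15% in size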)
How it was run: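 Stable NIH/3T3 Gli1-Luc reporter clone; 24 hr cpd exposure after a 4 hr settling period; luminescence endpoint.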

[19] = qHTS assay to identify small molecule phospholipidosis (PLD) inducers (AID 1259344; active = well fitted curve in the direction sought with a large enough effect; an effect the other way counts as inactive or inconclusive)
How it was run: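 Accumulated phospholipid, stained red by LipidTOX during 24 h compound treatment of HepG2 cells at 37 C, is quantified from images as pit number and intensity, normalised per cell using Hoechst-stained nuclei.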

[20] = target: Androgen receptor (Homo sapiens) (UniProt P10275); assay: qHTS assay to identify small molecule antagonists of the androgen receptor (AR) signaling pathway using the MDA cell line in the presence of 0.5 nM R1881 (AID 1259243); note: nearly all actives have a fitted effect of over 50% in size
How it was run: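 Cells: MDA-kb2 (MMTV-luc). Stimulus: 0.5 nM R1881. Time: 16 hr, 37C, no CO2. Detection: ONE-Glo luminescence after 30 min at RT.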

Measured: Potency

Chain of Estrogen receptor (Homo sapiens) (P03372 whole entry, looked up): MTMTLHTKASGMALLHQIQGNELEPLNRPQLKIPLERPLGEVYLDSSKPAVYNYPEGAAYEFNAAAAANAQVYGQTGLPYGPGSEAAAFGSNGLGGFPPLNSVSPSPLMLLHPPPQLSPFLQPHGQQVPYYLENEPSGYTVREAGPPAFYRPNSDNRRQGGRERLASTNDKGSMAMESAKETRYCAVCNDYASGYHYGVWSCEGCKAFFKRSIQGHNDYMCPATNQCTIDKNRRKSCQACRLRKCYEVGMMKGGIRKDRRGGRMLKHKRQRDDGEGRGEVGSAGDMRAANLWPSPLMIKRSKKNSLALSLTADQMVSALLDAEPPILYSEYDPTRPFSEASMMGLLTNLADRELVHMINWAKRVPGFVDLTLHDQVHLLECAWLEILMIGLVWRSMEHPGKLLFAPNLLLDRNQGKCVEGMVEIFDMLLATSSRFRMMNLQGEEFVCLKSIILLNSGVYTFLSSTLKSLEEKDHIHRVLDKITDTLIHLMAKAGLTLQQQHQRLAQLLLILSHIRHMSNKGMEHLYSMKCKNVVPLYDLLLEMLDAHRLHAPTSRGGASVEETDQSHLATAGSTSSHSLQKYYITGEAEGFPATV
Chain of Androgen receptor (Homo sapiens) (P10275 whole entry, looked up): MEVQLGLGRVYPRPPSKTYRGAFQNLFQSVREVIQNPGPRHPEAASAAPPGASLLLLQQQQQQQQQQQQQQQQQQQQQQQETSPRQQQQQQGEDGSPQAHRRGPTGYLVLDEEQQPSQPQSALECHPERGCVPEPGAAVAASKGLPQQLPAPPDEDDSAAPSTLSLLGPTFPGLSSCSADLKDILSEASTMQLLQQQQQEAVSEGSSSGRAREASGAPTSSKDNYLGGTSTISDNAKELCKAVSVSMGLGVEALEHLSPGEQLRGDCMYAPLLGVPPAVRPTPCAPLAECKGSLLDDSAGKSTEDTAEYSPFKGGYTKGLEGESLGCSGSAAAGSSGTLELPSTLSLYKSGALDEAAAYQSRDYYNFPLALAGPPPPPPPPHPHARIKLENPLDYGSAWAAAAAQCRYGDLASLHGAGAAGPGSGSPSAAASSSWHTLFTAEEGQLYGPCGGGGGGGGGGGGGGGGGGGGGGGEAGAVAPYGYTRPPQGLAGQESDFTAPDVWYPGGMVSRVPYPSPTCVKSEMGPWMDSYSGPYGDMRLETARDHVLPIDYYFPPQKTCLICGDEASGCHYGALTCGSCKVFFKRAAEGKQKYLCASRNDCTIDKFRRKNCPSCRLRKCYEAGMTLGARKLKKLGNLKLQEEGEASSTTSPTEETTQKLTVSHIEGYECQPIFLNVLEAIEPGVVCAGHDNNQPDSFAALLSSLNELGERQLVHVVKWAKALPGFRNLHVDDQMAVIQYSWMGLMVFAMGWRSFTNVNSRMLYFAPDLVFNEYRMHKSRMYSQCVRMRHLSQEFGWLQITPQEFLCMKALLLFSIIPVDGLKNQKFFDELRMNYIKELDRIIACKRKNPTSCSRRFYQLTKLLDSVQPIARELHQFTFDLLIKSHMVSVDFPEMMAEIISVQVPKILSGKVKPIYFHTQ

CCCCNC(=S)NCCCC
not listed: [17] | [18] | [19] | [20]
inactive: all other assays above

Oc1ccccc1F
not listed: [19] | [20]
inactive: all other assays above

C=C(C)C(=O)OCCOP(=O)(O)O
not listed: [19] | [20]
inactive: all other assays above

CC(=O)OC1C2(C)CCC(C2)C1(C)C (stereo not drawn)
not listed: [19] | [20]
inactive: all other assays above

CC(=O)N[C@@H](CC(C)C)C(=O)O
not listed: [20]
inactive: all other assays above

CC(C)C(=O)OCC(C)(C)C(O)C(C)C (stereo not drawn)
not listed: [19] | [20]
inactive: all other assays above

CC(=O)OC(C)OC(C)=O
not listed: [12] | [18] | [19]
inactive: all other assays above

CCCCCCCCOC(=O)CCCCCCCCC(=O)OCCCCCCCC
not listed: [19] | [20]
inactive: all other assays above

COC(=O)C(C)O (stereo not drawn)
not listed: [12] | [16] | [19]
inactive: all other assays above

O=C1CCCc2ccccc21
not listed: [19] | [20]
inactive: all other assays above

O=C1C=CC(=O)O1
not listed: [19] | [20]
inactive: all other assays above

CCOC(=O)C(Br)c1ccccc1 (stereo not drawn)
not listed: [19] | [20]
inactive: all other assays above
